High-throughput results as filed in PubChem.
RAD52 inh = RAD52 DNA annealing inhibitors, primary screen, biochemical, FRET, single point, set 2; DNA repair protein RAD52 homolog (Homo sapiens), P43351; recombinant RAD52 DNA annealing, FRET fluorescence; inhibition, % at 18.7 µM; actives 0.46% (n = 360,000); AID 651710, 2012;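 active = every replicate showing at least 50% inhibition; inconclusive = mean inhibition at least 50% but not in every replicate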
Target sequence (P43351 whole entry, looked up): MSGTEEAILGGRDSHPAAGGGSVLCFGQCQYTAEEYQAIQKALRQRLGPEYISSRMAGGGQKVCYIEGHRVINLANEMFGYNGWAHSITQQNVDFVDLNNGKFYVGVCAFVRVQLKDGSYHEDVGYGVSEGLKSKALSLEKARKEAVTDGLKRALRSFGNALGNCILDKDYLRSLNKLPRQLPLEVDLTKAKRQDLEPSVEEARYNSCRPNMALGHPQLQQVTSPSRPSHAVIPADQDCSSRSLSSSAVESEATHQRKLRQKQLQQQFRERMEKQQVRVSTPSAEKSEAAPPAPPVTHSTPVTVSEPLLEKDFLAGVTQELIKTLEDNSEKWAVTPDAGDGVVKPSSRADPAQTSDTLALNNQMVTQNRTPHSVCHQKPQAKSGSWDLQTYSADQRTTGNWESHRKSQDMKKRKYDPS
DENV2 CPE = inhibitors of DENV2 cytopathic effect, primary screen, cell-based, plate reader, single concentration | DENV2-infected cells, cytopathic effect rescue | CPE inhibition, % at 9.99 µM | actives 1.7% (n = 350,000) | AID 651640, 2012; in the data active = CPE inhibition above about 20%, passing the limit was not always enough; inconclusive = no clear call, values can overlap the other calls; tested in BHK-21 cells
RAD54 branch = inhibitors of human RAD54 branch migration, primary screen, biochemical, fluorescence, single point. AID 602329, 2012. actives 0.14% (n = 360,000). DNA repair and recombination protein RAD54-like (Homo sapiens), Q92698. inhibition, % at 10.4 µM. RAD54 Holliday junction branch migration, FAM/BHQ fluorescence;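 active = mean normalized replicate activity at least 40 and at least half of replicates scoring 40 or more; inconclusive = only one of the two criteria met; inactive = mean below 40 and under half of replicates reaching 40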;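 note: inhibitors cause a drop in the FAM fluorescence signal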
dFosB act = activators of delta FosB homodimer, primary screen, biochemical, fluorescence polarization, TAMRA-CDK5 oligo, single point. Protein FosB (Mus musculus), P13346. purified delta FosB; percent of positive-control signal above neutral wells. actives 0.99% (n = 340,000). activation, % at 25 µM;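 active = mean activation above about 17%, with every replicate also reaching it, limit read from the data, passing the limit was not always enough; inconclusive = only one of the two conditions met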
MLL AF4-AF9 inh = inhibitors of AF4 peptide binding to AF9, primary screen, biochemical, AlphaScreen, biotin-AF4 peptide, FLAG-AF9, single point; Protein AF-9 (Homo sapiens), P42568; inhibition, % at 10 µM; actives 0.47% (n = 350,000);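 active = every replicate reaching a set inhibition limit, whatever the replicate mean, cut at about 25% in these data; inconclusive = mean inhibition reaches that limit but some replicates miss it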
GSIS activator = GLuc luminescence reporter in INS-1E cells, primary screen for activators of glucose-dependent secretion of insulin. INS-1E GLuc reporter insulin secretion, 2-3 h. actives 0.61% (n = 370,000). activation, % at 16.6 µM;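 active = lowest replicate activation of at least 40%, so every replicate reaches that level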
Large screens that a line does not name were inactive; ! = not active in a repeat. An excerpt weighted towards active compounds, which were near 3.1% of everything screened.

CCCN1C[C@H](C)[C@@H](OC)CN(C)C(=O)c2ccc(NC(=O)c3cccc(OC)c3)cc2OC[C@@H]1C	none (no result: RAD52 inh, DENV2 CPE, RAD54 branch, dFosB act, MLL AF4-AF9 inh)
CCc1c(C)nc(Nc2nc(C)c3cc(OC)ccc3n2)[nH]c1=O	none (no result: RAD52 inh, DENV2 CPE, MLL AF4-AF9 inh, GSIS activator)
O=C(Nc1ccc2oc(=O)ccc2c1)c1ccc(-c2ccc(Cl)cc2)o1	none (no result: RAD52 inh, DENV2 CPE, RAD54 branch, MLL AF4-AF9 inh)
O=C(Nc1ccccc1F)N[C@H]1CC[C@H](CCNC(=O)C2CCCCC2)O[C@H]1CO	none (no result: dFosB act)
COc1ccccc1N1CCN(Cc2cn[nH]c2-c2ccc(F)cc2)CC1	MLL AF4-AF9 inh 53
C[C@@H]1CN([C@@H](C)CO)C(=O)c2cc(NC(=O)Nc3ccc(F)cc3)ccc2O[C@@H](C)CCCCO[C@H]1CN(C)C(=O)CCCN(C)C	RAD52 inh 51.1 (no result: dFosB act)
O=C(Nc1ccc(Cl)c(Cl)c1)Nc1nc(-c2ccccc2)cs1	GSIS activator 166.2 (no result: RAD52 inh, DENV2 CPE, MLL AF4-AF9 inh)
C=CCNC(=S)N1CCC(C(=O)c2ccc(F)cc2)CC1	DENV2 CPE 53
O=C1CN(S(=O)(=O)Cc2ccccc2)C[C@@H]2[C@H](c3ccc(C#Cc4cccnc4)cc3)[C@@H](CO)N12	none (no result: RAD54 branch, dFosB act)
O=C(CSc1nnc(NC(=O)c2ccco2)s1)Nc1ccc2c(c1)OCCO2	dFosB act 66
CCCNC(=O)N1C[C@@H]2[C@H](c3ccccc31)[C@H](CO)N2C(=O)c1ccncc1	DENV2 CPE 25 (no result: dFosB act)
O=C(Nc1ccc2c(c1)[C@H]1C[C@H](CC(=O)N3CCCCC3)O[C@H](CO)[C@H]1O2)C1CCC1	none (no result: dFosB act)
CC(=O)Nc1ccc(NC(=O)CSc2nnc(NC(=O)c3ccccc3F)s2)cc1	DENV2 CPE 30 (no result: dFosB act)
NC(=O)CSc1nc(-c2ccccc2)c(-c2ccccc2)o1	GSIS activator 73 (no result: RAD52 inh, DENV2 CPE, MLL AF4-AF9 inh)
CCCCOc1ccc(C2=NNC(=O)CC2)cc1	GSIS activator 45 (no result: RAD54 branch)
OCCN1CCSC1=S	GSIS activator 45.2
CC1(C)Cc2c(c(-c3ccco3)nc3sc4c(NCCN5CCOCC5)ncnc4c23)CO1	none (no result: RAD54 branch)
O=C(c1cccc(F)c1)N1CC[C@@H]2[C@H]1c1cc(C#Cc3cccc(F)c3)ccc1N[C@@H]2CO	none (no result: dFosB act)
N#CCSc1nc2ccccc2c(=O)n1CCC(=O)NC1CCCCC1	none (no result: DENV2 CPE, MLL AF4-AF9 inh, GSIS activator)
CCNC(=O)C[C@@H]1CC[C@@H](NS(=O)(=O)c2ccc(C)cc2)[C@H](CO)O1	none (no result: dFosB act)
Cc1ccc(S(=O)(=O)N(C)C[C@@H]2OCCCC[C@@H](C)Oc3ccc(NC(=O)Nc4ccccc4)cc3C(=O)N([C@H](C)CO)C[C@H]2C)cc1	none (no result: dFosB act)
CC[C@H]1CC=CC[C@H](C)Oc2ccccc2C(=O)N(C)[C@@H](C(C)C)C(=O)N1 (mixture of isomers)	none (no result: RAD52 inh, DENV2 CPE, RAD54 branch, dFosB act, MLL AF4-AF9 inh)
C[C@H](CO)N1C[C@H](C)[C@@H](CN(C)S(=O)(=O)c2cn(C)cn2)Oc2c(NS(=O)(=O)c3ccccc3)cccc2C1=O	DENV2 CPE 23!
CC(C)Cn1c(SCC(=O)Nc2ccc3[nH]c(=O)[nH]c3c2)nc2ccccc2c1=O	GSIS activator 45
CCOc1ccccc1C1C(C(=O)Nc2ccccc2OC)=C(C)Nc2nc(CCCO)nn21 (stereo not drawn)	DENV2 CPE 57.3
O=[N+]([O-])c1ccc(C(O)CN2CCN(C/C=C/c3ccccc3)CC2)cc1 (stereo not drawn)	GSIS activator 51
C[C@@H]1CN([C@H](C)CO)C(=O)c2cccc(NC(=O)C3CCCCC3)c2O[C@@H]1CN(C)S(=O)(=O)c1ccc(F)cc1	DENV2 CPE inconclusive (no result: dFosB act)
Cc1ccc(NC(=S)N2CCN(S(=O)(=O)c3ccc(C)cc3)CC2)cc1	DENV2 CPE 27
C[C@@H]1CCCCO[C@@H](CN(C)C(=O)Nc2ccc(F)cc2)[C@H](C)CN([C@@H](C)CO)C(=O)c2cc(NS(=O)(=O)c3ccc(F)cc3)ccc2O1	none (no result: RAD52 inh, dFosB act, MLL AF4-AF9 inh)
CN(C)S(=O)(=O)N1CCC(Oc2ccc(C(=O)N3CCCCCC3)cc2)CC1	none (no result: dFosB act)
O=C(C[C@H]1CC[C@@H](NC(=O)Nc2ccccc2F)[C@@H](CO)O1)NCc1ccc(Cl)cc1	none (no result: dFosB act)
Cc1noc(C)c1S(=O)(=O)Nc1ccc2c(c1)C(=O)N([C@@H](C)CO)C[C@@H](C)[C@H](CN(C)C(=O)CCCN(C)C)OCCCC[C@@H](C)O2	none (no result: RAD52 inh, dFosB act, MLL AF4-AF9 inh)
CCn1c2ccccc2c2cc(NC(=O)c3ccccc3[N+](=O)[O-])ccc21	DENV2 CPE 32 (no result: RAD54 branch)
C[C@H](CO)N1C[C@H](C)[C@H](CN(C)S(=O)(=O)c2ccccc2)Oc2ncc(C#CCN(C)C)cc2C1=O	none (no result: dFosB act)
Cc1cc(NC(=O)COC(=O)Cn2[nH]c(=O)c3ccccc3c2=O)c([N+](=O)[O-])cc1C	DENV2 CPE 52.1 (no result: RAD54 branch)
CC(C)CNc1ncnc2c1sc1nc(N3CCOCC3)c3c(c12)CC(C)(C)OC3	none (no result: RAD52 inh, DENV2 CPE, MLL AF4-AF9 inh, GSIS activator)
Cc1ccc2[nH]c(=O)c(CN(CC3CCCO3)C(=O)c3cccs3)cc2c1 (stereo not drawn)	GSIS activator 155.8
Cc1cc[n+](CC[n+]2ccc(C)cc2)cc1	none
c1ccc(-c2nc(NCC3CC3)nc3ccsc23)cc1	GSIS activator 78 (no result: dFosB act)
Cc1ccc(CC2S/C(=N/c3ccccn3)NC2=O)cc1 (stereo not drawn)	GSIS activator 58 (no result: RAD52 inh, DENV2 CPE, MLL AF4-AF9 inh)
Oc1ccccc1Nc1nc(NCc2ccccc2)c2ccccc2n1	dFosB act 84.2 (no result: RAD54 branch)
CC1(NC(=O)c2cc(Cl)nc3ccccc23)CCS(=O)(=O)C1 (stereo not drawn)	DENV2 CPE 54
CC(/C=N/NC(=O)CCn1nnc2ccccc21)=C\c1ccccc1	none (no result: RAD54 branch)
CC(=O)Nc1ccc(S(=O)(=O)Nc2nc3ccccc3nc2-n2ccc(=NC(=O)c3ccccc3)cc2)cc1	none (no result: dFosB act)
CCCC(=O)NC(c1ccc(C(C)C)cc1)c1ccc2cccnc2c1O (stereo not drawn)	none (no result: GSIS activator)
Cc1cccc2nc(-c3ccco3)c(Nc3ccccc3)n12	GSIS activator 41.0
